# Assay outcomes deposited in PubChem by National Center for Advancing Translational Sciences (NCATS).
# HP1b binding inh – HTS for Inhibitors of HP1-beta Chromodomain Interactions with Methylated Histone Tails. Chromobox protein homolog 1 (Homo sapiens), P83916. AlphaScreen HP1-beta / biotin-H3K9me3 peptide binding. Potency, µM (highest dose often 114 µM), for inactives: top-dose activity change, negative = inhibition, usual class: inhibitors. hit rate 0.56% among 390,000; note: nearly all actives have a fitted effect of over 70% in size
#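 AlphaScreen: HP1-beta (50 nM) preformed 30 min with biotin-H3(1-18)K9me3 peptide (50 nM) in PBS pH 7.4, 0.01% Tween-20. Compound added for 30 min at RT, then streptavidin donor/nickel chelate acceptor beads (10 ug/mL) for 30 min.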
# G9a inh – qHTS Assay for Inhibitors of Histone Lysine Methyltransferase G9a. hit rate 8.8% among 350,000. G9a H3K9 monomethylation, AlphaScreen, 2 h. Potency, µM (highest dose often 102 µM), without a hit: top-dose activity, negative = inhibition, usual class: inhibitors. Histone-lysine N-methyltransferase EHMT2 (Homo sapiens), Q96KQ7. AID 504332, 2011; note: % is set by controls: 0 for no effect and ±100 for the full control effect; nearly all actives have a fitted effect of over 75% in size
#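 Methyltransferase reactions run at room temperature for 2 h (20 nM enzyme, 500 nM biotin-H3K9 peptide, 20 uM SAM) after a 15 min compound preincubation; product detected by AlphaScreen beads and anti-H3K9me1 antibody.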
# PLK1 PBD block – qHTS for Inhibitors of PLK1-PDB (polo-like kinase 1 - polo-box domain): Primary Screen | Potency, µM, for inactives: max response, negative = inhibition, actives largely listed as inhibitors | Plk1 PBD binding of FITC phosphopeptide, fluorescence polarization | hit rate 2.8% among 360,000 | Serine/threonine-protein kinase PLK1 (Homo sapiens), P53350; note: series mostly up to about 57 µM; % is set by controls: 0 for no effect and ±100 for the full control effect; nearly all actives have a fitted effect of over 65% in size
# BAZ2B inh – qHTS Assay for Inhibitors of BAZ2B; Bromodomain adjacent to zinc finger domain protein 2B (Homo sapiens), Q9UIF8; AlphaScreen BAZ2B-H3K14Ac peptide displacement; Potency, µM (series often up to 114 µM), for inactives: top-dose activity change, negative = inhibition, most hits filed as inhibitors; hit rate 4.4% among 360,000; note: % is set by controls: 0 for no effect and ±100 for the full control effect; nearly all actives have a fitted effect of over 60% in size
# Target sequence (Q9UIF8 whole entry, looked up, the tested form may be a part): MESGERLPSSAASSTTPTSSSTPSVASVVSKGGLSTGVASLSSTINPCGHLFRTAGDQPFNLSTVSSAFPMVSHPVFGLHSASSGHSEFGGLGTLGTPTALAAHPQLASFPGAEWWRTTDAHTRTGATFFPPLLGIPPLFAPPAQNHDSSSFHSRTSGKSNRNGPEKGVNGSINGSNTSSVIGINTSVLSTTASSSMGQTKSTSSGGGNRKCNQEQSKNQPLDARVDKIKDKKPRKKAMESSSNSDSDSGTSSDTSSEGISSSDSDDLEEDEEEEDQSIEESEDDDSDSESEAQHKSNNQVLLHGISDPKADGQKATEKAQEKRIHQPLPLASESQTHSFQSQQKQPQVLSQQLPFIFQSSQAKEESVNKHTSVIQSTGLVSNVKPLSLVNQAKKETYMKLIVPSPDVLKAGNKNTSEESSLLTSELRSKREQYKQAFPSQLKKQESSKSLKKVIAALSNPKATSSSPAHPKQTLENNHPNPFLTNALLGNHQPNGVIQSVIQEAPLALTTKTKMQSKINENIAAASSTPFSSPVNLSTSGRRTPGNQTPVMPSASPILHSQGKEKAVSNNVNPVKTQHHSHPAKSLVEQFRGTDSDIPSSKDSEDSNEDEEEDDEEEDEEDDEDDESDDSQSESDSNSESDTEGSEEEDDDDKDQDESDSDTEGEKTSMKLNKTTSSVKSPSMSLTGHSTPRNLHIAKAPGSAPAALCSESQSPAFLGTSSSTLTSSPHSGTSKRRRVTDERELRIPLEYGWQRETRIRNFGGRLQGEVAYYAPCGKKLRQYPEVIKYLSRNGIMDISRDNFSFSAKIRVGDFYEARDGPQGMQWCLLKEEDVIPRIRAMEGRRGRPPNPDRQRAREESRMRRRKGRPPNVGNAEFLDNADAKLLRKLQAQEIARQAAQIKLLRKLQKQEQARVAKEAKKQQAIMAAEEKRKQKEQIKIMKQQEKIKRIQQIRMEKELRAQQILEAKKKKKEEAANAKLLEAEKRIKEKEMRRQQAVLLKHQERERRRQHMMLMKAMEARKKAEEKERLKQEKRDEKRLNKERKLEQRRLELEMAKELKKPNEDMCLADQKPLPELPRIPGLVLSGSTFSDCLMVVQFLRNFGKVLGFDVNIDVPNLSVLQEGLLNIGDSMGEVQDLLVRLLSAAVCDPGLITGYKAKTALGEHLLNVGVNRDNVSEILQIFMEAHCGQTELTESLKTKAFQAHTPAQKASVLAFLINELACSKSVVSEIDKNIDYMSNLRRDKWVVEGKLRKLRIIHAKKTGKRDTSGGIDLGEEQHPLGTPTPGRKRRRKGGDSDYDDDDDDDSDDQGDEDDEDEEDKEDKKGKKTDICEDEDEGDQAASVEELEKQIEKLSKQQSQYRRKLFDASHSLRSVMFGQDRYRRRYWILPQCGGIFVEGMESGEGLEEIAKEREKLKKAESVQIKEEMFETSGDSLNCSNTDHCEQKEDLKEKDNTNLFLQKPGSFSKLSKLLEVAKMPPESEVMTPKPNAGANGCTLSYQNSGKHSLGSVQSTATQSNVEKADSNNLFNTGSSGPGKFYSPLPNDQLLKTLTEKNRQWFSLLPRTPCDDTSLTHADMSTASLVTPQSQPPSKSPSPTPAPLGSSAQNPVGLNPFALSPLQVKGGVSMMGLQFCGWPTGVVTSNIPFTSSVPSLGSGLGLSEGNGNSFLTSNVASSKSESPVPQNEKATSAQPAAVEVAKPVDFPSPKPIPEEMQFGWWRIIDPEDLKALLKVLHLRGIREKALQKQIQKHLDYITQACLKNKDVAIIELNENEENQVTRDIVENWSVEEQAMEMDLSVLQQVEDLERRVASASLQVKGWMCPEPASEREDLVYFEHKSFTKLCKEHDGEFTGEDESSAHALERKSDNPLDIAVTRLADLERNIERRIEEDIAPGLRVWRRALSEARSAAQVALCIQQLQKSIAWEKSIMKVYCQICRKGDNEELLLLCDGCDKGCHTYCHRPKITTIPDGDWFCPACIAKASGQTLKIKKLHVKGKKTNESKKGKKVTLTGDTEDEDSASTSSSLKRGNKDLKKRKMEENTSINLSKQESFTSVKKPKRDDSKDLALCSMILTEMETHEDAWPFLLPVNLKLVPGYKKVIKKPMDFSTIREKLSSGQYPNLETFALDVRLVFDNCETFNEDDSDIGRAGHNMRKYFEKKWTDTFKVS
#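 AlphaScreen displacement of biotin-H3(5-23)K14Ac peptide (50 nM final) from BAZ2B (50 nM final) in PBS pH 7.4, 0.01% Tween-20; complex preformed 30 min RT, then compounds (top 110 uM) 30 min RT, beads 20 min dark.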
# Sfp inh – qHTS Assay for Inhibitors of Bacillus subtilis Sfp phosphopantetheinyl transferase (PPTase) | 4'-phosphopantetheinyl transferase ffp (Bacillus subtilis), Q9F4F7 | Biochemical Sfp PPTase activity, qHTS | Potency, µM, without a hit: largest response in the series, negative = inhibition, most hits filed as inhibitors | hit rate 3.5% among 310,000 | AID 1490, 2009;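 note: the enzyme is Sfp with the accession as filed and its product quenches rhodamine fluorescence; 0% = enzyme reaction without inhibitor and -100% = no enzyme wells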
#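 Fluorescence-quenching assay with 15 nM Sfp, 5 uM rhodamine-CoA and 12.5 uM BHQ-2-labelled ybbR peptide in pH 7.6 Hepes/MgCl2 buffer. Enzyme was pre-incubated with compound for 15 min at room temperature. Rate was taken from the 30-min fluorescence change (525/598 nm).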
# JMJD2A Tudor inh – qHTS Assay for Inhibitors of JMJD2A-Tudor Domain. AlphaScreen JMJD2A-Tudor / H3K4me3 peptide binding. Lysine-specific demethylase 4A (Homo sapiens), O75164. Potency, µM (top dose mostly 114 µM), without a hit: top-dose activity change, negative = inhibition, most hits filed as inhibitors. hit rate 4.4% among 390,000. AID 504339, 2011; note: % is set by controls: 0 for no effect and ±100 for the full control effect; nearly all actives have a fitted effect of over 50% in size
# Active calls of the source: *; ? = inconclusive; . = not tested or not shown; [ ] = another dose, or the depositor's remark. A selection: hits, their analogues and other compounds. The true share with any hit is near 12%. Calls come from the whole dose curve; as a rule, active = well fitted curve in the direction sought with a large enough effect; inconclusive = small, poorly fitted or top-dose-only effect, or another doubt; inactive = no such curve, though single readings can be large; an effect the other way counts as inactive or inconclusive. Potency is the fitted concentration of half-maximal effect.
SMILES,HP1b binding inh,G9a inh,PLK1 PBD block,BAZ2B inh,Sfp inh,JMJD2A Tudor inh
Cc1ccc(/C(O)=C2\C(=O)C(=O)N(CCCN3CCOCC3)C2c2ccccc2F)cc1 (stereo not given),.,.,-9.5%,.,.,.
COc1ccc(Nc2ccc(C(=O)O)cc2[N+](=O)[O-])cc1,16.5%,1.9%[59 µM],4.6%,-29.7%,21.5%,-3.7%
CC1CCC/C(=C(\C#N)c2nc(-c3cc4ccccc4oc3=O)cs2)C1 (stereo not given),115.5%,-3.4%[59 µM],-12.8%,13.4%,-17.3%,51.9%
Cc1ccc(C(=O)NCCc2nnc3ccc(NCc4ccc5c(c4)OCO5)nn23)cc1,22.6%,5.2%,-4.5%,?,-5.0%,-4.2%
S=c1[nH]cc(-c2ccc(Cl)cc2)n1Cc1ccccc1,70.5%,?,-16.0%,-9.5%,-5.6%,-2.2%[11.4 µM]
CCCCC1=CC2=CC(=O)C(C)(OC(=O)CC)C(=O)C2=CN1CCCCO (stereo not given),12.0%,8.5%[59 µM],-24.1%,-23.1%,22.2%,-12.1%
O=C(CSc1nc(-c2ccccc2)c(-c2ccccc2)[nH]1)NCC1CCCO1 (stereo not given),12.2%,28.2µM*,-8.7%,?,2.2%,-10.1%
Cc1cccc(NC(=O)CN2C(=O)COc3ccc(S(=O)(=O)Nc4ccccc4)cc32)c1C,19.5%,-27.2%[59 µM],.,-7.9%,.,-1.0%
COCCN1C(=O)C(=O)/C(=C(/O)c2ccc(S(=O)(=O)N3CCCCC3)cc2)C1c1ccc(O)c(OC)c1 (stereo not given),48.4%,70.8µM*,-18.0%,-11.5%[57.1 µM],0.4%,89.1µM*
CCOC(=O)[C@]12CCCC=C1N(Cc1ccc(Cl)cc1Cl)C(=O)[C@H](CC(=O)NCC1CCCCC1)C2,.,.,0.9%,.,.,.
COc1cc(NCc2ccccc2)c2ncn(Cc3ccccc3)c2c1,?,.,3.1%,.,.,25.1µM*
O=C(NNC(=S)NC(=O)c1ccccc1[N+](=O)[O-])c1ccccc1O,28.5%,-38.4%,-20.4%,?,22.6%,89.1µM*
O=C(Nc1ccc(N2CCOCC2)cc1)c1cc2c(s1)CCCCC2,?,31.6µM*,-15.2%,?,6.0%,79.4µM*
CN(C)/C=N/c1nc2c(ncn2C2CC(O)C(CO)O2)c(=O)[nH]1 (stereo not given),39.4%,.,.,.,.,-11.3%
COc1cc(OC)cc(C(=O)Nc2ccc(NC(=O)c3ccco3)c(C)c2)c1,-0.4%,50.1µM*,-18.5%,-26.0%,11.2%,-17.6%
Nc1n[nH]c(S(=O)(=O)CCCc2ccccc2)n1,66.7%,50.1µM*,-8.0%,-3.5%,15.1%,-14.4%[11.4 µM]
Cc1cc(C(=O)CSc2nc3ccccc3[nH]2)c(C)n1Cc1ccco1,-14.1%,14.1µM*,-16.0%,?,-9.5%,?
COc1cccc(NC(=O)CN(C)C(=O)c2ccc3[nH]c4c(c3c2)CC(C)CC4)c1 (stereo not given),8.1%,35.5µM*,8.4%,39.8µM*,.,?
Nc1ccc2c(c1)Nc1ccccc1CC2,-32.2%,.,1.7%,28.2µM*,-2.4%,50.1µM*
CCN1C=C(Cc2ccc(F)cc2)C2=C(C1)C(c1ccc(F)cc1)C(C#N)=C(N)O2 (stereo not given),-31.5%,?,-19.2%,?,8.3%,50.1µM*
CCOC(=O)C(Nc1ccc2ccccc2c1)C(=O)OCC,-35.4%,2µM*,-29.5%,50.1µM*,-1.1%,?
Cc1ccc(NC(=S)Nc2ccccn2)cc1C,45.7%,.,-18.9%,-13.8%,-4.3%,3.6%
Cc1cc(NS(=O)(=O)c2ccc3c(c2)CCC(=O)N3)ccc1F,.,.,.,.,.,-13.5%
